Test results taken from PubChem BioAssay AID1566 (Sanford-Burnham Center for Chemical Genomics, 2009).
Values joined by “and” are separate entries in the source; they are usually repeats but may differ in a detail not shown here. Identical values can stand only once. Among all 290,000 compounds or so, about 1,800 (0.62%) were called active. Rule as the data show it: active = inhibition above about 50%; inactive = the rest. This excerpt belongs to a sample that is enriched for actives.

assay: inhibition of NOD2-driven NF-kB reporter – cell-based, luminescence, uHTS, HEK293 (AID 1566); settings: HEK293 NOD2/NF-kB luciferase reporter, at 4 µM, active compounds read high

inhibition, inactive:
COc1ccc(N(CC(=O)NCCC2=CCCCC2)S(=O)(=O)c2ccccc2)c(OC)c1 1.9%, O=C(CN1C(=O)c2ccccc2S1(=O)=O)c1cccc(Br)c1 0.6%, CC(C)CC(NC(=O)OC(C)(C)C)C(=O)NC(C(=O)N1CCCC1C(N)=O)C(C)C (stereo not drawn) 4.1%, COc1ccc(-c2oc3cccnc3c2-c2ccc(OC)nc2)cc1 -2.2%, Cc1sc2c(=O)n3c(nc2c1C(=O)NC1CCCCC1)CCCCC3 16.8%, COc1ccc(Cl)cc1NC(=S)Nc1ccccc1C 0.6%, COC(=O)Cc1[nH]n(-c2nc3ccccc3s2)c(=O)c1C(C)=O -18.8%, Fc1ccc2c(Cl)c(-c3nnc(-c4cccs4)o3)sc2c1 -112%, O=C(NN/C(=N/S(=O)(=O)c1ccc(Cl)cc1)c1ccccc1)c1cccc(Cl)c1 -51.7%, Cc1cccc(SCC(=O)Nc2ccc3c(c2)OCCO3)c1 -70.2%, COc1ccc(C(=O)c2cnc3ccccc3c2-c2ccccc2)cc1 29.3%, CN1CCN(C(=S)c2cn(Cc3ccccc3F)c3ccccc23)CC1 2.8%, CCCCCc1nc2sc3c(c2c(=O)n1NC(=O)c1ccc([N+](=O)[O-])cc1)CC(C)(C)OC3 5.3%, CC(c1cccnc1)N(C(=O)Nc1ccccc1)C1CCCCC1 (stereo not drawn) -11.5%, COCCSc1nnc(NC(=O)C2CC(=O)N(CCc3ccc(F)cc3)C2)s1 (stereo not drawn) 16.7%, COc1cc(NC(=O)c2ccccc2)c(OC)cc1Cl -0.5%, COc1ccc(/C=N/OCC(=O)Nc2nc3ccccc3s2)cc1OC -1.1%, CCN1CCN(S(=O)(=O)c2cc(OCC(=O)NC3CCCCC3)c(C)cc2Cl)CC1 35.8%, CNC(=O)C(=O)NCC1OCCN1S(=O)(=O)c1ccc(OC)c(OC)c1 (stereo not drawn) -11.3%, COC(=O)N1C(=O)[C@](c2ccsc2)(C(C)C)N1C(=O)OC 32.8%, Cc1ccccc1-n1cc(C(=O)c2cc(Cl)ccc2O)cc(C#N)c1=O 1.1%, COc1ccccc1N1C(=O)c2ccc(C(=O)Nc3ccccc3O)cc2C1=O -3.6%, COc1ccc(-c2csc(/C(C#N)=C\c3ccc(O)c([N+](=O)[O-])c3)n2)cc1OC -7.4%, O=C(c1ccc(Cl)cc1)n1c(NCc2ccccc2)n[nH]c1=S -38.1%, O=c1[nH]c(C2CCCN(S(=O)(=O)c3ccccc3)C2)nc2c1nnn2Cc1ccc2c(c1)OCCO2 (stereo not drawn) 21.7%, COc1ccc(-n2c(C)cc(C3=NNC(=NC4CC4)SC3)c2C)cc1 -16.5%, COc1ccc(OCCSc2nc(C)c(Cc3ccccc3)c(=O)[nH]2)cc1 25.5%, Cc1nnsc1C(=O)NC1CCCc2c1cnn2-c1cc(F)cc(F)c1 (stereo not drawn) 21.9%, COc1ccccc1-n1c(-c2ccccc2)c[n+]2c1CCc1ccccc1-2 49% and 41.3%, O=C(c1ccc(Cl)c([N+](=O)[O-])c1)N1CCCc2ccccc21 -7.5%, Cc1ccc(NC(=O)CCSc2nnc3ccccn23)cc1 18.1%, O=C(CCC(=O)N1CCc2ccccc21)Nc1ccccc1 12.5%, CCOC(=O)C1CCN(S(=O)(=O)c2c(C)n(C)c(=O)n(C)c2=O)CC1 -0.5%, Cn1c(=O)cc(NCCc2ccccc2)[nH]c1=O -8.7%, Cc1c(CC(=O)N[C@@H](C)C(=O)O)c(=O)oc2cc3occ(-c4ccccc4)c3cc12 14%, Brc1cc(Br)c2nc3c(cc2c1)CCC3 7.6%, Cc1ccc(S(=O)(=O)N(CC(=O)NCCSCc2ccco2)c2ccc(F)cc2)cc1 -2.2%, COc1ccc(COC(=O)C2=C(C)NC(=O)NC2c2ccc(O)cc2)cc1 (stereo not drawn) 5.6%, Cc1cc(C2=NNC(=NC3CC3)SC2)c(C)n1-c1c(C)n(C)n(-c2ccccc2)c1=O -1.3%, COc1ccc(Br)cc1/C=N/NC(=O)c1ccc(COc2ccc3c(c2)CCC3)o1 -48.8%, S=C(NCc1ccccc1)NN1CCOCC1 1.7%, COc1ccc(OC(=O)Nc2ccccc2)cc1 -3.6%, C=CCn1c(O)c(C=Nc2ccc(CN3CCCCC3)cc2)c(=O)[nH]c1=S 25.5%, COC(=O)c1ccc(CC(=O)c2ccc(O)cc2O)o1 43.8%, Cc1ccc(/C=C/C(=O)Nn2cnnc2)cc1 5%, COc1ccc(NC(=O)C(Cl)=C(Cl)Cl)cn1 -25.2%, O=C(NCC(=O)N1CCN(c2ccccc2)CC1)c1ccccc1 -11.2%, CC1(CC(=O)N/N=C/c2ccc(-c3ccc(C(=O)O)cc3)o2)OCCO1 17.9%, Cc1nnc(NC(=O)c2c(-c3ccccc3)noc2C)s1 4.4%, Cc1sc(NC(=O)CCC(=O)O)c(C(N)=O)c1-c1ccccc1 -3.9%, CCOc1ccc(-c2nc(CSCC(=O)NCc3ccco3)c(C)o2)cc1 9.4%, Cc1nnsc1C(=O)NC1CCCc2c1cnn2-c1ccc(F)cc1F (stereo not drawn) 49.3%, O=C(COc1ccccc1)Nc1ccncc1 5.2%, Cc1cc(/C=C2/C(=O)NN(c3ccccc3)C2=O)c(C)n1-c1cccc(O)c1 -42.2%, COC(C[C@H]1O[C@H]1[C@H](O)[C@H](C)OCc1ccccc1)OC 9.8%, CCc1noc(C)c1C(=O)OCC(=O)NC(=O)c1ccccc1 2.8%, COc1ccc(-n2c3c(cc(C(=O)NCc4ccco4)c2=O)C(=O)CC(C)(C)C3)cc1 10.7%, CCN(CC)c1ccc2cc(-c3nc4ccccc4[nH]3)c(=O)oc2c1 -69.7%, COc1ccc(/C=C2\SC(=S)N(CCC(=O)NC3C=CS(=O)(=O)C3)C2=O)cc1 (stereo not drawn) 11.8%, COc1cc(SC)ccc1C(=O)Nc1nccs1 -159%, Cc1ccc(C2=NN(C(=O)CCl)C(c3ccco3)C2)o1 (stereo not drawn) -44.2%, Cc1ccc(NC(=O)Nc2ccc(Cl)cc2)c(Br)c1 -38.7%, CN(c1cc(=O)n2ccccc2n1)C1CCCCC1 -19.5%, COc1cccc(C2CC(=O)NC(SC)=C2C#N)c1 (stereo not drawn) 27.4%, CCOc1ccc(-n2c(N)c(-c3nc4ccccc4[nH]3)sc2=S)cc1 9.9%, Cc1ccccc1C(=O)N1CCN(c2ccc(NC(=O)c3ccc4c(c3)OCO4)cc2)CC1 -42.4%, O=C(Nc1nc2c(F)cc(F)cc2s1)c1ccccn1 38.3%, COc1cccc(-c2cc(C(F)(F)F)n3ncc(C(=O)N4CCc5ccccc5C4)c3n2)c1 17.4%, O=C(Nc1ccncc1)Nc1cccc(C(F)(F)F)c1 18%, COc1cc(-c2nc(-c3ccccn3)no2)cc(OC)c1OC -18.2%, O=C(O)c1cccc(NC(=S)N/N=C/c2ccccc2OCc2ccc(Br)cc2)c1 0.3%, O=C(Cc1ccc([N+](=O)[O-])cc1)N/N=C/c1ccc([N+](=O)[O-])o1 33.1%, COc1cc2cc(Br)cc(Br)c2nc1C 5.9%, CCN(CC)C(=O)c1ccc2c(=O)n(CCOC)c(=S)[nH]c2c1 17.5%, Cc1ccccc1NC(=S)NNc1ncc(C(F)(F)F)cc1Cl 4.9%, COc1ccc(-c2cnn3cc(-c4cccc(Cl)c4)cnc23)cc1 -3.7%, O=C(/C=C\Nc1ccccn1)c1ccccc1 -121%, Cn1[nH]c(=O)c(Cl)c(Cl)c1=O 10.7%, Cc1c(/C(O)=C2/C(=O)C(=O)N(CCN(C)C)C2c2ccc(C(C)C)cc2)cnn1-c1ccccc1 (stereo not drawn) 28.4%, COc1ccccc1N/N=C/c1c(CO)cnc(C)c1O -3.8%, CC(=O)Nc1ccc(NC(=O)CN(C)S(=O)(=O)c2ccc3ccccc3c2)cc1 -3.2%, Cc1ccc(NS(=O)(=O)c2c(C)nc3sccn3c2=O)cc1C 12.9%

inhibition, active:
CCCN1C=CC(=C2C(=O)c3ccccc3C2=O)C=C1 83.7%, CCN(CC)C(=O)c1ccc2c(=O)n(Cc3cccc(Br)c3)c(=S)[nH]c2c1 58.7%, Cc1ccc(NC(=S)N2CCC(NC(=O)c3ccccc3)CC2)cc1 93%, CCn1c(C)nc2cc(-c3nc4n(n3)Cc3ccccc3-4)ccc21 93%, O=C(Nc1cccc(S(=O)(=O)Nc2ccc(Cl)cc2)c1)c1ccc2c(c1)OCCO2 55.7%, CC(NCCS(=O)(=O)c1ccc(Cl)cc1)c1cccc(Cl)c1 (stereo not drawn) 54.1%, Cc1cc(C(=O)COC(=O)c2cccnc2Cl)c(C)n1CC1CCCO1 (stereo not drawn) 55.8%, C=CCn1c(-c2cccn(Cc3ccc(Cl)cc3)c2=O)n[nH]c1=S 50.3%, O=C(O)c1c2c(nc3ccccc13)/C(=C/c1ccc(O)cc1)CC2 72.4%, Cc1cccc(C)c1N=C1C(=O)Nc2ccccc21 57.9%, O=c1c2ccccc2cnn1CCOc1ccccc1 60.4%, Nc1ccc2c(c1)OC1(CCCC1)O2 69.9%, Cc1ncc(CO)c(/C=N/NC(=O)c2ccc(Br)cc2)c1O 51.6%, C#CC(=O)N(c1ccc(OC)cc1OC)C(C(=O)NC1CCCC1)c1cccs1 (stereo not drawn) 62%, CN1C(=O)C2(C(C#N)=C(N)N(c3cc(Cl)cc(Cl)c3)C3=C2C(=O)CCC3)c2ccccc21 (stereo not drawn) 53%, CCOC(=O)c1ccc(CC(=O)c2ccc(O)cc2O)o1 67.3%
